From PubChem
ELG1 DNA repair: qHTS screen for small molecules that inhibit ELG1-dependent DNA repair in human embryonic kidney (HEK293T) cells expressing luciferase-tagged ELG1 | HEK293T ELG1-luciferase reporter, luminescence, 16 h; DNA damage induced by 5-fluorouridine | Potency, µM (series often up to 46.1 µM), inactives show at the highest dose activity change, negative = inhibition, actives largely listed as inhibitors | 330,000 tested, 2.3% active | AID 504467, 2011; note: potency is the fitted concentration of half-maximal effect; nearly all actives have a fitted effect of over 55% in size
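Overnight (16 hr) co-exposure of 2,000 cells/well to 5-fluorouridine and compound at 37 °C preceded detection. Luciferase was quantified via ONE-Glo luminescence; loss of signal denotes inhibition.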
TDP1 cell CPT: qHTS for Inhibitors of human tyrosyl-DNA phosphodiesterase 1 (TDP1): qHTS in cells in presence of CPT. 420,000 tested, 12% active. Potency, µM (series often up to 46.2 µM), for the others: at the highest dose activity change, negative = growth inhibition, actives largely listed as inhibitors. chicken DT40 Tdp1-/-;hTDP1 cells + 20 nM CPT, ATP luminescence, 48 h; note: potency is the fitted concentration of half-maximal effect; nearly all actives have a fitted effect of over 55% in size
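Cell growth measured by CellTiter-Glo luminescence after a minimum 48 h, 37 C compound exposure with 20 nM CPT in Tdp1-knockout DT40 cells stably expressing hTDP1, seeded 400/well; qHTS titration format.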
IL-1B inflam inh: qHTS for Inhibitors of Inflammasome Signaling: IL-1-beta AlphaLISA Primary Screen; THP-1 LPS/ATP IL-1B secretion, AlphaLISA, 16 h; active compounds read low; activity change, % at 57.5 µM; 360,000 tested, 4.7% active; AID 743279, 2014; in the data active = activity change below about -50%; inconclusive = mostly about -30% to -49%
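THP-1 cells pretreated 1 hr with compounds (up to 57.5 uM final), then stimulated with LPS (250 ng/mL final) plus ATP (1.25 mM final); secreted IL-1B measured by AlphaLISA after 16 hr, decreased signal indicating inhibition.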
DT40 TDP1 no CPT: qHTS for Inhibitors of human tyrosyl-DNA phosphodiesterase 1 (TDP1): qHTS in cells in absence of CPT. DT40 Tdp1-/- hTDP1 cells, no CPT, ATP luminescence, 48 h. Potency, µM (series often up to 46.2 µM), for the others: top-dose activity change, negative = growth inhibition, hits mostly inhibitors. 420,000 tested, 15% active. AID 686978, 2013; note: potency is the fitted concentration of half-maximal effect; nearly all actives have a fitted effect of over 55% in size
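Chicken DT40 Tdp1-/- cells complemented with human TDP1, screened without camptothecin (DMSO vehicle only), 400 cells/well. Compounds pin-transferred, cells incubated at 37 °C for at least 48 hr. Growth read as ATP-dependent luminescence (CellTiter-Glo, 30 min at RT).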
Giardia killer: Small Molecules that selectively kill Giardia lamblia: qHTS; Giardia lamblia trophozoite viability; activity change, % at 7.66 µM, hits read low; 340,000 tested, 0.15% active; AID 540267, 2011; in the data active = activity change below about -80%; inconclusive = between about -30% and that limit;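 note: parasites exposed to compound for two days anaerobically before the ATP read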
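Each well holds 100 Giardia trophozoites and compound. After two days (48 hrs) at 37 deg C in anaerobic conditions, ATP is quantified by luminescence.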
TDP1 block: qHTS Assay for Inhibitors of Tyrosyl-DNA Phosphodiesterase (TDP1). Tyrosyl-DNA phosphodiesterase 1 (Homo sapiens), Q9NUW8. recombinant TDP1, AlphaScreen DNA substrate cleavage. Potency, µM (highest dose often 130 µM), without a hit: at the highest dose activity change, negative = inhibition, actives largely listed as inhibitors. 350,000 tested, 0.28% active. AID 485290, 2010; note: potency is the fitted concentration of half-maximal effect; nearly all actives have a fitted effect of over 40% in size
Target sequence (Q9NUW8 whole entry, looked up): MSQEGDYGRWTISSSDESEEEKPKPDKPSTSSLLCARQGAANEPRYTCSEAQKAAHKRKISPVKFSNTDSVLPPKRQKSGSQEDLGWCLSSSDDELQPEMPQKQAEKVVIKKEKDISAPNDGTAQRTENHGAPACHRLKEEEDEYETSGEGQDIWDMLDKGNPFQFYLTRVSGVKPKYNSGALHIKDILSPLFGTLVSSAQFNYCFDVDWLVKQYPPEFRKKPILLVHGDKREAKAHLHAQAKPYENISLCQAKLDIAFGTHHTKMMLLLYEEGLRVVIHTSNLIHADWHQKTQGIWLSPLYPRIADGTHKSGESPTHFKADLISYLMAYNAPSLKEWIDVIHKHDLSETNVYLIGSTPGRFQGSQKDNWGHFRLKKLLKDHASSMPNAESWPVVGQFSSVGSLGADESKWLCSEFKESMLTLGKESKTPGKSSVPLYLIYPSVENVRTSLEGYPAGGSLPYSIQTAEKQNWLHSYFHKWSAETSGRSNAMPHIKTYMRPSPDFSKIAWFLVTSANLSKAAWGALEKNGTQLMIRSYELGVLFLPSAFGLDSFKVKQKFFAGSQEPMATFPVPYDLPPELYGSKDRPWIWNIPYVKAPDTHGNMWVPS
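E. coli-derived human Tdp1, 1 nM final. Cpd preinc 15 min RT; substrate 15 nM final, 5 min RT; AS bead mix 10 ug/ml final, 10 min RT. Signal loss = tyrosine-FITC cleavage. No-enzyme wells = max signal.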
* hit, by the source's call; u = inconclusive; x = not tested or not shown; [ ] = dose if it differs, or a comment. Sampled rows, rich in hits. Any-hit rate of the full collection: about 19%. Unless noted, calls come from the whole dose curve; as a rule, active = well fitted curve in the direction sought with a large enough effect; inconclusive = small, poorly fitted or top-dose-only effect, or another doubt; inactive = no such curve, though single readings can be large; an effect the other way counts as inactive or inconclusive. % is set by controls: 0 for no effect and ±100 for the full control effect.

SMILES	ELG1 DNA repair	TDP1 cell CPT	IL-1B inflam inh	DT40 TDP1 no CPT	Giardia killer	TDP1 block
CCn1c(=N)n(CC(=O)c2cccc([N+](=O)[O-])c2)c2ccccc21	u	u	-26.6	20.6µM*	-27.0	3.2%
CCOC(=O)C1(CCOC)CCN(C(=O)Cc2ccc3ccccc3c2)CC1	1.7%	u	0.4	u	-19.8	x
COc1cc(OC)c(NC(=O)CCn2cnc3onc(-c4ccc(F)cc4)c3c2=O)cc1Cl	x	11.6µM*	x	2.06µM*	x	-1.1%
CCOC(=O)c1ccc(Nc2nnc(C(C)(C)C)c(=O)[nH]2)cc1	u	u	-91.0*	23.1µM*	-5.0	5.2%
CC(=O)c1sc(Nc2ccc(Oc3ccccc3)cc2)nc1C	x	u	47.5	20.6µM*	x	x
COc1ccc(OC)c(C2=NOC(C(=O)NCc3cccs3)C2)c1 (stereo not given)	-5.3%	u	39.1	7.31µM*	17.4	1.2%
COc1ccc(CCC(=O)N2CCN(S(=O)(=O)c3cccc(Cl)c3)CC2)cc1	-19.9%	u	-25.4	u	1.6	1.6%
Nc1ncnc2c1ncn2[C@@H]1O[C@H](CO)[C@@H](O)[C@@H]1O	x	0.461µM*	-2.7	0.366µM*	-30.0	x
CC[n+]1ccc(/C=C/c2c[nH]c3ccccc23)cc1	u	2.31µM*	0.0	2.06µM*	11.0	x
Nc1ncnc2c1ncn2[C@@H]1O[C@H](CO)C[C@@H]1O	x	x	x	x	x	1.5%
CCCC[C@@H](CNC)NC[C@H](NCCCCC1CCCCC1)C(C)C	-13.2%	6.51µM*	u	5.17µM*	12.2	x
COc1cccc(/C=N\n2c(C)nnc2C)c1OC	u	-9.6%	-12.5	-9.3%	0.4	-1.0%
OC1(c2cccnc2)CCN(Cc2ccc3c(c2)CN(Cc2cc(F)ccc2F)CCO3)CC1	x	9.1%[9.04 µM]	x	u	x	x
Nc1c2c(nc3ccccc13)N(c1ccccc1)CC2	7.4%	14.6µM*	-8.9	u	0.7	3.4%
Cc1ccccc1NC(=O)C(C)c1cccc(C(=O)c2ccccc2)c1 (stereo not given)	-8.1%	-14.5%	26.6	u	10.4	-2.0%
Cn1c(N2CCN(C(=O)Nc3ccc(C(F)(F)F)cc3)CC2)nc2ccccc21	u	18.4µM*	-13.0	20.6µM*	18.6	0.5%
CCN(CC)c1nc(Nc2ccc([N+](=O)[O-])cc2)nc(N(CC)CC)n1	u	25.9µM*	-29.8	20.6µM*	14.5	6.0%
C/C(=C(\CCOC(=O)c1ccccc1)SS/C(CCOC(=O)c1ccccc1)=C(/C)N(C=O)Cc1cnc(C)nc1N)N(C=O)Cc1cnc(C)nc1N	x	26.6µM*	x	u	x	x
COc1ccc(NC(=O)c2cc(C3CCCCN3S(=O)(=O)c3cccs3)on2)c(C)c1 (stereo not given)	x	u	10.2	23.1µM*	x	x
Cc1cc2cc(CNC(=O)Cc3cccs3)ccc2n1C	-23.2%	8.2µM*	-3.4	u	4.3	x
O=C(/C=C(/c1ccc(Cl)cc1)n1cncn1)c1ccccc1	7.4%	u	-57.6*	u	11.9	2.6%
COc1ccc2c(CNCCc3cccs3)c(C(=O)O)n(Cc3ccc(F)cc3Cl)c2c1	x	8.2µM*	x	6.51µM*	x	10.3%
COc1ccccc1Cn1c(=O)c2ccccc2n2c(SCC(=O)N3CCCCC3)nnc12	u	u	-24.2	u	14.4	0.6%
Cc1cccc(C)c1-c1ccc(CN2C(CC(C)C)C(=O)N(Cc3cn(CC4CCCCC4)nn3)CCS2(=O)=O)cc1 (stereo not given)	x	u	-12.8	23.1µM*	40.9	x
CCCN(CCC)C1=CC(=[N+]2CCCC2)CC(C)(C)C1	u	0.206µM*	u	0.13µM*	3.1	1.2%
SMILES	ELG1 DNA repair	TDP1 cell CPT	IL-1B inflam inh	DT40 TDP1 no CPT	Giardia killer	TDP1 block
O=S1(=O)c2ccccc2OC(COCc2ccccc2)CN1C1CC1 (stereo not given)	-1.4%	18.4µM*	18.1	18.4µM*	28.1	-0.3%[56.1 µM]
CCOc1ncccc1C(=O)NNC(=O)c1csc(N2CCOCC2)n1	-14.3%	25.9µM*	-29.9	u	-0.3	7.3%
COc1cc(OC)c(NC2(c3ccccc3)C(=O)c3ccccc3C2=O)cc1Cl	x	2.9%	x	-6.1%	x	10.6%
Cc1ccc(CCNC(=O)c2ccc(CNS(=O)(=O)c3ccc(F)cc3)cc2)cc1	x	13µM*	x	6.51µM*	x	1.9%
O=C(NCCC1=CCCCC1)c1c(O)nc2sccn2c1=O	u	u	10.9	u	-4.0	-7.6%
OB(O)c1ccc(Cl)s1	x	-0.4%	x	-11.6%	7.6	3.9%
CN(C)S(=O)(=O)c1cccc(NC(=O)c2ccc(N3CCOCC3)c([N+](=O)[O-])c2)c1	18.4µM*	16.4µM*	-7.2	u	-9.4	1.9%
CCOCCn1c(=NC(=O)CSCC(=O)N2CCOCC2)sc2cc(OC)ccc21	-3.6%	-21.7%	-15.4	4.3%	-16.8	4.2%
N#CC(C(=O)NCCc1ccccc1)c1nc2ccccc2nc1N1CCOCC1 (stereo not given)	u	16.4µM*	-8.4	u	-1.7	4.4%
COc1ccccc1-c1c(C)nn2c(-c3ccccc3)cc(C)nc12	u	14.6µM*	-70.3*	20.6µM*	3.7	x
Oc1c(C(Nc2cccc(C(F)(F)F)c2)c2cccnc2)ccc2cccnc12 (stereo not given)	-3.5%	u	37.8	u	-5.3	10.5%
Cc1cc(=O)oc2cc(OCC(=O)Nc3ccc(CN4CCOCC4)cc3)c(Cl)cc12	0.5%	u	-14.8	-4.5%	50.5	0.6%
COc1ccccc1CNC(=O)CSc1nc2nc(C)c(Cc3ccccc3Cl)c(C)n2n1	x	u	x	u	x	2.9%
Cc1ccc2c(=O)n3c(nc2c1)C(Cc1ccc(O)cc1)NC(=O)c1cc2ccccc2cc1-3 (stereo not given)	x	u	-3.4	18.4µM*	x	x
Cc1ccc(OCC(O)Cn2c(=N)n(CCN3CCCCC3)c3ccccc32)cc1 (stereo not given)	-14.4%	5.17µM*	-50.0*	23.1µM*	-14.9	4.4%
COc1ccc(CC(=O)NO)cc1OC	x	-0.2%	x	-4.4%	x	x
